# Laboratory results reported in PubChem BioAssay (NCATS).
# Inconclusive results are not listed. Unmarked numbers belong to inactive results. Activity calls are given as the source filed them. The call rests on the fitted dose curve; in most records, active means well fitted inhibition curve with a large enough effect; inconclusive means small, poorly fitted or top-dose-only effect; inactive means flat fitted curve, though single readings scatter.
# Experiments:
# [1] = Drug repurposing screens with cells derived from glioblastoma tumor samples (AID 1345199); details: GBM patient neurospheres viability, ATP luminescence, 48 h; further: nearly all actives have a fitted effect of over 40% in size
# In short: (§1)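 Four patient lines of CD133+ GBM neurospheres were screened at several concentrations; hits were retested in those lines plus three slower-growing GBM lines, using 48-hour treatment and ATP-based viability.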
# astro = control astrocytes; assay: as above; details: viability, ATP luminescence, 48 h; series mostly up to 45.9 µM
# In short: as §1
# [2] = at 20 µM (top of the series), tumour line C
# [3] = at 21.2 µM (top of the series), tumour line B
# [4] = at 21.2 µM (top of the series), tumour line D
# [5] = at 21.3 µM (top of the series), tumour line A
# [6] = at 45.9 µM (top of the series), tumour line B
# [7] = at 46.1 µM (top of the series), tumour line C
# [8] = at 45.9 µM (top of the series), tumour line D
# [9] = at 46 µM (top of the series), tumour line A
# On the % scale 0 is the no-effect control and ±100 the full control effect; potency means the concentration at half of the fitted maximal effect.
smiles,measurement,setting,value
CC(C)NCC1CCc2cc(CO)c([N+](=O)[O-])cc2N1 (stereo unspecified),"activity, negative = cell killing",[1]; [2],-4.59%
same,"activity, negative = cell killing",[1]; [3],-15%
same,"activity, negative = cell killing",[1]; [4],-4.44%
NCc1ccccc1CC(=O)N[C@@H]1C(=O)N2C(C(=O)O)=C(CSc3nnnn3CC(=O)O)CS[C@H]12,"activity, negative = cell killing",[1]; [2],-8.3%
same,"activity, negative = cell killing",[1]; [3],-4.52%
same,"activity, negative = cell killing",[1]; [4],-30%
same,"activity, negative = cell killing",[1]; [5],-23.4%
same,Potency,astro,inactive
CCC(=O)NCCC1CCc2ccc3c(c21)CCO3 (stereo unspecified),"activity, negative = cell killing",[1]; [6],-16.2%
same,"activity, negative = cell killing",[1]; [7],-14.5%
same,Potency,[1]; tumour line A,11.2 µM (active)
O=S(=O)(O)c1ccc2c(N=Nc3ccc(S(=O)(=O)O)c4ccccc34)c(O)c(S(=O)(=O)O)cc2c1,"activity, negative = cell killing",[1]; [8],-24.2%
same,"activity, negative = cell killing",[1]; [7],-9.01%
CC(=O)O[C@]1(C(C)=O)CC[C@H]2[C@@H]3CCC4=CC(=O)CC[C@]4(C)[C@@]3(F)[C@@H](O)C[C@@]21C,"activity, negative = cell killing",[1]; [6],-7.13%
same,"activity, negative = cell killing",[1]; [8],-7.73%
same,"activity, negative = cell killing",[1]; [9],6.04%
same,"activity, negative = cell killing",[1]; [7],8.8%
COCC(=O)Nc1cc(Sc2ccccc2)ccc1N=C(NC(=O)OC)NC(=O)OC,"activity, negative = cell killing",[1]; [7],-20.6%
same,Potency,[1]; tumour line A,6.31 µM (active)
CC[N+](CC)(CC)CCC(O)(c1ccccc1)C1CCCCC1 (stereo unspecified),"activity, negative = cell killing",[1]; [2],3.9%
same,"activity, negative = cell killing",[1]; [3],-4.74%
same,"activity, negative = cell killing",[1]; [4],0.449%
Cc1ccccc1OCC(O)CNCCOc1ccc(C(N)=O)cc1 (stereo unspecified),"activity, negative = cell killing",[1]; [6],6.35%
same,"activity, negative = cell killing",[1]; [8],-24%
same,"activity, negative = cell killing",[1]; [7],-1.19%
same,Potency,[1]; tumour line A,17.8 µM (active)
CC[C@H]1OC(=O)[C@H](C)[C@@H](O[C@H]2C[C@@](C)(OC)[C@@H](O)[C@H](C)O2)[C@H](C)[C@@H](O[C@@H]2O[C@H](C)C[C@H](N(C)C)[C@H]2O)[C@](C)(O)C[C@@H](C)/C(=N\OCOCCOC)[C@H](C)[C@@H](O)[C@]1(C)O,"activity, negative = cell killing",[1]; [2],-5.57%
same,"activity, negative = cell killing",[1]; [3],-9.58%
same,"activity, negative = cell killing",[1]; [4],-24%
same,"activity, negative = cell killing",[1]; [5],-24.2%
O=C(O)C1CCCN1 (stereo unspecified),"activity, negative = cell killing",[1]; [6],-8.24%
same,"activity, negative = cell killing",[1]; [8],-1.47%
same,"activity, negative = cell killing",[1]; [7],-1.4%
Cc1cc(/C=C/c2ccc3cc(N(C)C)ccc3[n+]2C)c(C)n1-c1ccccc1,"activity, negative = cell killing",[1]; [2],-11.8%
CCOC(=O)O[C@]1(C(=O)COC(=O)CC)CC[C@H]2[C@@H]3CCC4=CC(=O)C=C[C@]4(C)[C@H]3[C@@H](O)C[C@@]21C,"activity, negative = cell killing",[1]; [2],2.55%
same,"activity, negative = cell killing",[1]; [3],-5.02%
same,"activity, negative = cell killing",[1]; [4],-9.53%
same,"activity, negative = cell killing",[1]; [5],-19.6%
CO[C@H]1C=CO[C@@]2(C)Oc3c(C)c(O)c4c(O)c(c5c(c4c3C2=O)=NC2(CCN(CC(C)C)CC2)N=5)NC(=O)/C(C)=C\C=C/[C@H](C)[C@H](O)[C@@H](C)[C@@H](O)[C@@H](C)[C@H](OC(C)=O)[C@@H]1C,"activity, negative = cell killing",[1]; [6],-14.2%
same,"activity, negative = cell killing",[1]; [7],33.4%
same,Potency,[1]; tumour line A,10 µM (active)
O=C(O)c1cc(=O)c2c3nc4ccccc4oc-3cc(=O)c2[nH]1,"activity, negative = cell killing",[1]; [6],-7.08%
same,"activity, negative = cell killing",[1]; [8],-5.52%
same,"activity, negative = cell killing",[1]; [9],-20.9%
same,"activity, negative = cell killing",[1]; [7],-22.4%
C[C@]12O[C@H](C[C@]1(O)CO)n1c3ccccc3c3c4c(c5c6ccccc6n2c5c31)CNC4=O,"activity, negative = cell killing",[1]; [7],-97.6%
same,Potency,[1]; tumour line A,7.08 µM (active)
same,Potency,[1]; tumour line B,4.47 µM (active)
same,Potency,[1]; tumour line D,3.16 µM (active)
CC(=O)Oc1cc(C)c(OC(C)=O)c2ccccc12,"activity, negative = cell killing",[1]; [6],-16.5%
same,"activity, negative = cell killing",[1]; [7],0.711%
O=C(O)c1cc(O)c2c(c1)[O][Bi][O]2,"activity, negative = cell killing",[1]; [6],-11.9%
same,"activity, negative = cell killing",[1]; [8],-5.77%
same,"activity, negative = cell killing",[1]; [9],-19.4%
same,"activity, negative = cell killing",[1]; [7],3.44%
same,Potency,astro,inactive
CCCCCCCCCCCCCCCC(=O)OCC(COC(=O)CCCCCCCCCCCCCCC)OC(=O)CCCCCCCCCCCCCCC,"activity, negative = cell killing",[1]; [6],-15.6%
same,"activity, negative = cell killing",[1]; [8],-3.31%
same,"activity, negative = cell killing",[1]; [9],-22.2%
same,"activity, negative = cell killing",[1]; [7],-9%
same,Potency,astro,inactive
